Values without a mark were called inactive. Results filed as inconclusive are left out. Calls of active or inactive are those of the source. Unless noted, the call rests on the fitted dose curve; in most records, active means well fitted curve in the direction sought with a large enough effect in the repeat runs; inconclusive means weak or mixed curves; inactive means no such curve, though single readings can be large; an effect the other way counts as inactive or inconclusive.

Experiment [1] concerns the target Thyrotropin receptor (Homo sapiens) (UniProt P16473). Description: qHTS assay to identify small molecule agonists of the thyroid stimulating hormone receptor (TSHR) signaling pathway (AID 1224843; calls by dose curve; further: nearly all actives have a fitted effect of over 45% in size). The essentials:
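Using 15 concentrations per compound in triplicate, cAMP production was monitored in TSHR-HEK293 cells after 30 min compound incubation at RT; HTRF reagents followed, with fluorescence intensity recorded after 1 h.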
A general note: Quantitative high-throughput screening tests each substance at several concentrations.

Experiment [2] is described as follows: qHTS assay to identify small molecule agonists of the hypoxia (HIF-1) signaling pathway - cell viability counter screen (AID 1224844; calls by dose curve; further: nearly all actives have a fitted effect of over 50% in size; further: potency means the concentration at half of the fitted maximal effect). The essentials: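 HRE-bla ME-180; 0.5% dFBS; cpd 17 h, 37C, 5% CO2; CellTiter-Glo lum., 30 min RT, post-FRET read, same wells.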
The nature of experiment [3]: qHTS assay to identify small molecule agonists of H2AX - cell viability counter screen (AID 1224847; calls by dose curve; further: nearly all actives have a fitted effect of over 30% in size; further: potency means the concentration at half of the fitted maximal effect). The essentials:
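CHO-K1 cells plated overnight at 37C, then exposed 3 h at 37C to compounds at 15 concentrations (0.76% DMSO final). Viability by CellTiter-Glo luminescence after 30 min at room temperature.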

Experiment [4] is described as follows: qHTS assay to identify small molecule antagonists of the estrogen related receptor (ERR) signaling pathway from Tox21 library (AID 1224848). Further: nearly all actives have a fitted effect of over 50% in size. The essentials: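 Tox21 10K compounds in DMSO tested for ERR pathway antagonism in NTP's ERR cell line; 18 h, 37 C exposure; ONE-Glo luminescence.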
Experiment [5] can be described thus: qHTS RealTime-Glo MT Cell Viability Assay in HepG2 cells - 24 hour (AID 1224867). Further: nearly all actives have a fitted effect of over 50% in size. In outline:
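Viability was tracked continuously by NanoLuc luminescence from prosubstrate reduced by living HepG2 cells, at successive time points over 40 h of compound exposure. Cells with reagent were preincubated 5 h at 37 °C before compound addition.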

A short description of experiment [6]: qHTS RealTime-Glo MT Cell Viability Assay in HEK293 cells - 32 hour (AID 1224868). Further: nearly all actives have a fitted effect of over 50% in size. Further: potency means the concentration at half of the fitted maximal effect. In outline:
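Viability tracked continuously by luminescence as live cells reduce a prosubstrate for NanoLuc; HEK293 cells preincubated 5 h, compound-treated at 37 C, and read at 0, 8, 16, 24, 32 and 40 h.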

Experiment [7] is described as follows: qHTS assay to identify small molecule agonists of H2AX (AID 1224845; active means well fitted activation curve with a large enough effect in the signal ratio in the repeat runs, not every such curve was filed as active; the % refers to the signal ratio). In outline: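 Wild-type CHO-K1 cells plated overnight, then exposed 3 hr at 37C to compounds at 15 concentrations (0.76% DMSO). Lysed, then HTRF anti-pH2AX(S139)-cryptate/anti-H2AX-d2 detection after 24 hr at room temperature; emissions 665 and 620 nm.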
The nature of experiment [8]: qHTS assay to identify small molecule agonists of the hypoxia (HIF-1) signaling pathway (AID 1224846; active means well fitted activation curve with a large enough effect in the signal ratio in the repeat runs, not every such curve was filed as active; the % refers to the signal ratio). In outline: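 Reporter induction in HRE-bla ME-180 cells is taken as agonism: cells sit 5 hrs after plating, receive compounds or DMSO only, incubate 17 hrs at 37C under 5% CO2, and are loaded with CCF4-AM for beta-lactamase FRET measurement.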
Experiment [9] can be described thus: A CellTox Green Cytotoxicity Assay to monitor cytotoxicity in HEK293 cells - 0 hour (AID 1224869). Further: nearly all actives have a fitted effect of over 50% in size. In outline: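 Tox21 screen in HEK293: membrane-impermeant cyanine dye fluoresces on binding dead-cell DNA; compound pinned 5 h post-seeding, plates held at 37 C, signal read repeatedly through 40 h.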
Experiment [10] can be described thus: qHTS assay to identify small molecule agonists of the estrogen related receptor (ERR) signaling pathway from Tox21 library (AID 1224849; calls by dose curve; further: nearly all actives have a fitted effect of over 15% in size). As to conditions: ERR reporter cell line, ONE-Glo luciferase, 18 h; at 92.4 µM (top of the series) unless noted. In outline: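 Tox21 compounds tested for ERR agonism in an NTP reporter cell line: 18 h treatment at 37 C, then ONE-Glo luminescence.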
On the % scale 0 is the no-effect control and ±100 the full control effect.

Chain of Thyrotropin receptor (Homo sapiens) (P16473 whole entry, looked up): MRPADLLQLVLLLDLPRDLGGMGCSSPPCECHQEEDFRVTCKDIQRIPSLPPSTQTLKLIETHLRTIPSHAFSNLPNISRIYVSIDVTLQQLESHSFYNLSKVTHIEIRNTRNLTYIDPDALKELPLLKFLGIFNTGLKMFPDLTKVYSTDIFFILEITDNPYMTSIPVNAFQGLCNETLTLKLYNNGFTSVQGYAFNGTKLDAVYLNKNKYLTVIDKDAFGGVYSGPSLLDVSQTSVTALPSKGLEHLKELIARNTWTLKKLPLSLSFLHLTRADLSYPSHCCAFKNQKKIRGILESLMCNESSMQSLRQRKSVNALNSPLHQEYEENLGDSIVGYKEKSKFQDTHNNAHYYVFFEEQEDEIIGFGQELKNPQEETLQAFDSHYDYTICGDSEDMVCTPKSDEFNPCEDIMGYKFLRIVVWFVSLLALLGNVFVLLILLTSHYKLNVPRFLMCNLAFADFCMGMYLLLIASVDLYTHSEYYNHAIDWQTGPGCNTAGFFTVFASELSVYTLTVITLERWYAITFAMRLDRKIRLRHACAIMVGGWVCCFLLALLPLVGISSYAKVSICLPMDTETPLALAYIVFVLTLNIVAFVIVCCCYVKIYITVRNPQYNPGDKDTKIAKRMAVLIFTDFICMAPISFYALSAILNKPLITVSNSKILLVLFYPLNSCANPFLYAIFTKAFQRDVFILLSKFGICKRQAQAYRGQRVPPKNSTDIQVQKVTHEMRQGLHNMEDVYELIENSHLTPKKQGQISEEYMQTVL

On to `CO`, for which the result in [1] and in [5] was inactive. Also, the Potency entry in experiment [2], in experiment [3], in experiment [4] and in [6] was “inactive” in each case.

Consider `CC/C=C\CCCCO`, for which the Potency entry in experiment [2], in [3], in experiment [6] and in [9] was “inactive” each time. Besides, the call in experiment [7], in experiment [8] and in [5] was inactive.

For `C1C2OC2C2C1C1CC2C2OC12` (stereo unspecified), the Potency result in experiment [2], in [3], in experiment [6] and in experiment [9] was “inactive” each time. Also, the compound was called inactive in experiment [7], in experiment [8] and in experiment [5].

Turning to `c1ccc2cnncc2c1`, the compound was called inactive in experiment [1] and in experiment [5]. Further, the Potency result in experiment [2], in experiment [3], in experiment [4] and in experiment [9] was “inactive” in each case. Moreover, the activity change, positive = activation in experiment [10] is -2.66%.

Consider `c1ccc(SCCSc2ccccc2)cc1`, for which the Potency entry in experiment [2], in experiment [3], in experiment [4], in [6] and in [9] was “inactive” each time. Further, the outcome in experiment [7], in [8] and in experiment [5] was inactive. For the same compound, the activity change, positive = activation in experiment [10] was 69.4% (active).

As for `COc1cc(C)cc(O)c1`, the Potency result in experiment [2], in experiment [3], in experiment [6] and in [9] was “inactive” each time. Moreover, the outcome in experiment [7], in [8] and in [5] was inactive.

As for `N#CCc1ccccc1[N+](=O)[O-]`, the compound was called inactive in experiment [1], in [8] and in [5]. For the same compound, the Potency entry in experiment [2], in [6] and in experiment [9] was “inactive” in each case.

For `CCCCCN(CCCCC)C(=O)C(CCC(=O)O)NC(=O)c1ccc(Cl)c(Cl)c1` (stereo unspecified), the result in experiment [1], in experiment [7] and in experiment [5] was inactive. Further, the Potency result in [3], in [6] and in [9] was “inactive” in each case.

In the case of `O=C1CC2(CCCC2)CC(=O)N1`, the outcome in experiment [1] and in [5] was inactive. The Potency entry in [2], in experiment [3], in [6] and in [9] was “inactive” in each case.

As to `CN1[C@@H]2CC[C@H]1CC(NC(=O)n1c(=O)[nH]c3ccccc31)C2` (stereo partly specified), the Potency result in experiment [2], in experiment [3], in experiment [4], in [6] and in experiment [9] was “inactive” each time. The result in experiment [7], in [8] and in experiment [5] was inactive. Moreover, the activity change, positive = activation in experiment [10] is 7.7% [at 42.5 µM].

`Oc1ccc2c(c1)OC[C@@H](N1CCC(O)(c3ccc(F)cc3)CC1)[C@H]2O`: the Potency result in [2], in experiment [3], in experiment [4] and in experiment [6] was “inactive” in each case. Besides, the result in [7], in experiment [8] and in experiment [5] was inactive. The activity change, positive = activation in experiment [10] was 111% [at 42.5 µM] (active).

On to `O=c1[nH]c2ccccc2c(=O)n1CCCl`, for which the outcome in experiment [1] and in experiment [5] was inactive. The Potency result in experiment [2], in experiment [3], in [4], in [6] and in experiment [9] was “inactive” each time. The activity change, positive = activation in experiment [10] is -3.42% [at 42.5 µM].

`Cc1ccccc1C(=O)O`: the compound was classed as inactive in experiment [1] and in [5]. The Potency result in experiment [2], in experiment [3], in experiment [6] and in [9] was “inactive” in each case.

Turning to `Oc1cc(O)c2c(c1)O[C@H](c1ccc(O)c(O)c1)[C@H](O)C2`, the compound was called inactive in [1] and in experiment [5]. In addition, the Potency entry in experiment [6] is “inactive”.

As for `CCCCCCCCCCCl`, the Potency entry in [2], in [3], in experiment [4], in experiment [6] and in experiment [9] was “inactive” throughout. The compound was classed as inactive in [7], in [8] and in [5].

In the case of `C1=C\CC/C=C\CC/C=C\CC/1`, the Potency entry in [2], in experiment [3], in experiment [4], in experiment [6] and in experiment [9] was “inactive” in each case. The result in experiment [7], in experiment [8] and in experiment [5] was inactive. The activity change, positive = activation in experiment [10] was 2.93%.

In the case of `CCCCCCCCCCCCCCCCCCOCC(O)CO` (stereo unspecified), the outcome in experiment [1], in [8] and in experiment [5] was inactive. The Potency entry in experiment [2], in experiment [6] and in experiment [9] was “inactive” each time.

Turning to `CCN1CCCC1CNC(=O)c1cc(S(N)(=O)=O)ccc1OC` (stereo unspecified), the call in experiment [1] and in experiment [5] was inactive. Also, in experiment [2], the Potency was 17.4 µM (active). In addition, the Potency entry in [9] was “inactive”.

For `COC(=O)CCCC(=O)O`, the compound was classed as inactive in experiment [1] and in [5]. The Potency entry in [2], in [6] and in experiment [9] was “inactive” throughout.

Regarding `Cc1ncc(CSSCc2cnc(C)c(O)c2CO)c(CO)c1O`, the compound was classed as inactive in [1] and in experiment [5]. Besides, the Potency entry in [2], in [3], in experiment [4], in experiment [6] and in [9] was “inactive” in each case. Moreover, in experiment [10], the activity change, positive = activation was 0.477% [at 42.5 µM].

In the case of `CC(O)CN(CCCN(C)C)CCCN(C)C` (stereo unspecified), the Potency entry in experiment [2], in [3] and in [6] was “inactive” throughout. In addition, the compound was classed as inactive in [7], in experiment [8] and in experiment [5].

As to `Cc1nccn1CC1CCc2c(c3ccccc3n2C)C1=O` (stereo unspecified), the call in experiment [1] and in experiment [5] was inactive. The Potency entry in [2], in [3], in [6] and in [9] was “inactive” in each case.

As to `[O-][N+](=Nc1ccccc1)c1ccccc1`, the Potency entry in experiment [2], in experiment [3] and in experiment [6] was “inactive” in each case. Also, the call in [7], in experiment [8] and in experiment [5] was inactive.

For the compound `O=C(O)/C=C/c1ccc(/C=C/C(=O)O)cc1`, the Potency result in experiment [2], in experiment [3] and in [6] was “inactive” throughout. For the same compound, the compound was called inactive in [7], in experiment [8] and in [5].

Consider `NC(=O)c1ncn([C@@H]2O[C@H](CO)[C@@H](O)[C@H]2O)c1N`, for which the compound was called inactive in experiment [1] and in experiment [5]. Moreover, the Potency result in [2], in experiment [3], in experiment [6] and in experiment [9] was “inactive” in each case.

As for `C=C[Si](OC)(OC)OC`, the Potency result in experiment [2], in experiment [3], in experiment [6] and in experiment [9] was “inactive” throughout. Moreover, the call in experiment [7], in [8] and in [5] was inactive.

For `COC(=O)C1=C(C)NC(C)=C(C(=O)OCC(C)=O)C1c1ccccc1[N+](=O)[O-]` (stereo unspecified), the Potency result in experiment [2], in [3], in [4], in [6] and in experiment [9] was “inactive” in each case. Besides, the compound was called inactive in experiment [7], in experiment [8] and in [5].

Consider `CCCCc1ccc(N)cc1`, for which the call in experiment [1] and in experiment [5] was inactive. In addition, the Potency entry in experiment [2], in experiment [3] and in experiment [9] was “inactive” throughout.

In the case of `CC(CCO)CCCC(C)(C)O` (stereo unspecified), the Potency result in experiment [2], in [3], in experiment [6] and in [9] was “inactive” each time. In addition, the call in [7], in [8] and in experiment [5] was inactive.

Consider `CCC(C(=O)NC(N)=O)c1ccccc1` (stereo unspecified), for which the compound was classed as inactive in experiment [1] and in [5]. Further, the Potency entry in [2], in [3], in experiment [4], in experiment [6] and in experiment [9] was “inactive” in each case. Also, the activity change, positive = activation in experiment [10] was -3.04%.

Regarding `C/C=C1\C(=O)C[C@H]2[C@@H]3CCC4=CC(=O)CC[C@]4(C)[C@H]3CC[C@]12C`, the Potency entry in experiment [2] and in [9] was “inactive” each time. Besides, the outcome in [7], in experiment [8] and in experiment [5] was inactive. Moreover, the figures for the Potency in experiment [3] and in [6] were 55.5 µM (active) and 21.4 µM (active), respectively.

As for `CNC(=O)c1c(I)c(NC(=O)CCCCC(=O)Nc2c(I)c(C(=O)O)c(I)c(C(=O)NC)c2I)c(I)c(C(=O)O)c1I`, the Potency entry in experiment [2], in experiment [4], in [6] and in experiment [9] was “inactive” in each case. Besides, the compound was classed as inactive in experiment [7], in [8] and in experiment [5]. The activity change, positive = activation in experiment [10] is 8.83% [at 42.5 µM].

As for `C=C(C)[C@H]1CC=C(C)CC1`, the Potency result in experiment [2], in experiment [3], in experiment [6] and in experiment [9] was “inactive” each time. The compound was called inactive in [7] and in experiment [5].
